Assay results from PubChem BioAssay AID1224861 (National Center for Advancing Translational Sciences (NCATS), 2016).
Records with an inconclusive call do not appear. Values without a mark were called inactive. The source made the active and inactive calls. The call rests on the fitted dose curve; in most records, active means well fitted cell-killing curve with a large enough effect; inconclusive means small, poorly fitted or top-dose-only effect, or effect the other way; inactive means flat fitted curve, though single readings scatter.

test: Compound cytotoxicity measured by an ATP content assay as a counter-screen for lead compounds in human astrocytes; details: human astrocytes viability, ATP luminescence; series mostly up to 46.1 µM; activity change, negative = cytotoxicity: at the top concentration
How it was run: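 Cytotoxicity expressed as percent inhibition of cell viability from ATP-dependent luminescence, read after 10 min at room temperature with 1:1 kit reagent. Compound exposure times matched the primary screens, e.g. 6, 24 or 72 h, in cultured human astrocytes.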

| Structure (SMILES) | activity change, negative = cytotoxicity | Potency |
| --- | --- | --- |
| CC(C)OC(=O)CCCC=CC[C@@H]1[C@H](C=C[C@@H](O)COc2cccc(C(F)(F)F)c2)[C@H](O)C[C@@H]1O | 8.58% |  |
| CC[C@]1(O)C[C@H]2CN(CCc3c([nH]c4ccccc34)[C@@](C(=O)OC)(c3cc4c(cc3OC)N(C=O)[C@H]3[C@@](O)(C(=O)OC)[C@H](OC(C)=O)[C@]5(CC)C=CCN6CC[C@]43[C@@H]65)C2)C1 | -8.84% |  |
| Cc1[nH]c(C=C2C(=O)Nc3ccccc32)c(C)c1CCC(=O)O | -0.919% |  |
| [O-][n+]1ccccc1SSc1cccc[n+]1[O-] |  | 112 nM (active) |
| CC=CC[C@@H](C)C(=O)[C@H]1C(=O)N[C@@H](C(C)C)C(=O)N(C)CC(=O)N(C)[C@@H](CC(C)C)C(=O)N[C@@H](C(C)C)C(=O)N(C)[C@@H](CC(C)C)C(=O)N[C@@H](C)C(=O)N[C@H](C)C(=O)N(C)[C@@H](CC(C)C)C(=O)N(C)[C@@H](CC(C)C)C(=O)N(C)[C@@H](C(C)C)C(=O)N1C | -7.44% |  |
| COc1cccc2c1C(=O)c1c(O)c3c(c(O)c1C2=O)C[C@@](O)(C(=O)CO)C[C@@H]3O[C@H]1C[C@H](N)[C@H](O[C@@H]2CCCCO2)[C@H](C)O1 | -21.9% |  |
| CC(C(=O)O)c1ccc(-c2ccccc2)c(F)c1 (configuration not stated) | 18.4% |  |
| CC(C(=O)O)c1ccc(C(=O)c2cccs2)cc1 (configuration not stated) | -16.1% |  |
| O=c1[nH]nc(Sc2ncc([N+](=O)[O-])s2)n1-c1ccc2c(c1)OCCO2 |  | 1230 nM (active) |
| CN(C)c1ccc2cc(C(=O)N[C@@H](CCCN=C(N)CCl)C(=O)NCc3ccccc3)ccc2c1 | 16.8% |  |
| CC(C)(C)OC(=O)CN(Cc1ccc(Cl)cc1)Cc1ccc([N+](=O)[O-])s1 | -18.4% [at 88.3 µM] |  |
| O=C(/C=C/c1ccccc1)NCCO | 2.38% |  |
| O=S(=O)(O)c1ccc2nc(-c3ccccc3)[nH]c2c1 | -7.27% |  |
| Cc1c(NC(=O)c2ccc(C(C)(C)C)cc2)cccc1-c1cn(C)c(=O)c(Nc2ccc(C(=O)N3CCOCC3)cc2)n1 | -12.9% |  |
| O=C(O)c1cc([N+](=O)[O-])ccc1NCCCc1ccccc1 | -21.8% |  |
| CC1(C)Cc2c(sc(NC(=S)NC(=O)c3ccccc3)c2C(=O)O)CO1 | 1.95% |  |
| CN(C)c1cc(NC(=O)CNC(C)(C)C)c(O)c2c1C[C@@H]1C[C@H]3[C@H](N(C)C)C(=O)C(C(N)=O)=C(O)[C@@]3(O)C(=O)C1=C2O | -1.32% |  |
| O=C(O)[C@@H](c1ccc(OCc2ccc3ccccc3n2)cc1)C1CCCC1 | 1.24% |  |
| CO[C@H]1C(=O)[C@]2(C)[C@@H](OC)C[C@H]3OC[C@@]3(OC(C)=O)[C@H]2[C@H](OC(=O)c2ccccc2)[C@]2(O)C[C@H](OC(=O)[C@H](O)[C@@H](NC(=O)OC(C)(C)C)c3ccccc3)C(C)=C1C2(C)C | -18.2% |  |

| Structure (SMILES) | activity change, negative = cytotoxicity | Potency |
| --- | --- | --- |
| Cc1oncc1C(=O)Nc1ccc(C(F)(F)F)cc1 | -12.6% |  |
| O=C(O)c1cccc(-c2noc(-c3ccccc3F)n2)c1 |  | 5480 nM (active) |
| CC1=C(CO)C(=O)O[C@@H]([C@@H](C)[C@H]2CC[C@H]3[C@@H]4C[C@H]5O[C@]56[C@@H](O)C=CC(=O)[C@]6(C)[C@@H]4CC[C@]23C)C1 | 14.6% |  |
| C[C@H](NC(=O)C(=O)Nc1ccccc1C(C)(C)C)C(=O)N[C@@H](CC(=O)O)C(=O)COc1c(F)c(F)cc(F)c1F | -9.95% |  |
| O=C(Nc1ncc([N+](=O)[O-])s1)c1cccs1 | -6.69% |  |
| Cc1ccc(C(=O)c2ccc(CC(=O)O)n2C)cc1 | 7.64% |  |
| O=C(CS)Nc1ccccc1 | -0.969% |  |
| O=c1c(-c2ccc(O)cc2)coc2cc(OC3O[C@H](CO)[C@H](O)[C@H](O)[C@H]3O)cc(O)c12 (some centres not stated) | -29.9% |  |
| N#C/C(=C\c1ccc(O)c(O)c1)C(=O)Nc1ccccc1 | -1.6% |  |
| O=C(Oc1ccccc1)c1cccc(C(=O)Oc2ccccc2)c1 | 6.57% [at 96.3 µM] |  |
| CC(=C(CCOC(=O)C(C)C)SSC(CCOC(=O)C(C)C)=C(C)N(C=O)Cc1cnc(C)nc1N)N(C=O)Cc1cnc(C)nc1N | -9.52% |  |
| O=c1cc(-c2ccccc2)oc2cc(O)c(O)c(O)c12 | -2.73% |  |
| CC(C(=O)O)c1ccc2c(c1)[nH]c1ccc(Cl)cc12 (configuration not stated) | 5.69% |  |
| O=S(=O)(O)CCSSCCS(=O)(=O)O | -2.01% |  |
| Cc1ccc(O)c(-n2nc3ccccc3n2)c1 | -22.7% |  |
| CN(C)c1ccc(C(=C2C=CC(=[N+](C)C)C=C2)c2ccccc2)cc1 | -28.5% |  |
| CN(C)CCCSc1ccccc1NC(=O)/C=C/c1ccccc1 | 9.71% |  |
| CN1CC(=O)N/C1=N/C(=O)Nc1cccc(Cl)c1 | 10.6% |  |
